Source: PubChem BioAssay (EPA / NIEHS)
Activity calls are given as the source filed them. How the source made its calls: active means hit-call score of the fitted dose curve at least 0.9, where 1 is the maximum; inactive means score below 0.9.

read-out: Cytochrome P450 (CYP1A1), CYP1A1 (gene 1543); experiment: LTEA_HepaRG_CYP1A1: Life Technologies and Expression Analysis (LTEA) Assay for Cytochrome P450 (CYP1A1) using HepaRG (AID 2283454); conditions: mRNA level, 48 h; actives raise or lower the signal
Summary of the method: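 Differentiated human HepaRG cells, after 48 h plating, exposed in duplicate for 48 h in serum-free induction medium to 8 half-log concentrations up to 100 uM in 0.5% DMSO. CYP1A1 mRNA by qRT-PCR, normalized to ACTB/GAPDH/POLR2A; bidirectional fit versus DMSO.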

| SMILES | AC50 | outcome |
| --- | --- | --- |
| CC1=C2C[C@H]3[C@@H](CC=C4C[C@@H](O)CC[C@@]43C)[C@@H]2CC[C@]12O[C@@H]1C[C@H](C)CN[C@H]1[C@H]2C | 34.3 µM (active) | – |
| CC#Cc1cc(C)nc(Nc2ccccc2)n1 | 13.8 µM (active) | – |
| CCC(C)(c1ccc(O)cc1)c1ccc(O)cc1 | – | inactive |
| Cc1ccccc1CO[C@@H]1C[C@@]2(C(C)C)CC[C@]1(C)O2 | 44.4 µM (active) | – |
| CCC(=O)O[C@H]1CC[C@H]2[C@@H]3CCC4=CC(=O)CC[C@]4(C)[C@H]3CC[C@]12C | 13.1 µM (active) | – |
| Oc1ccc(Cl)cc1Cl | – | inactive |
| CCCCCCCCCc1ccc(O)cc1 | 50 µM (active) | – |
| ClC(Cl)=C(c1ccc(Cl)cc1)c1ccc(Cl)cc1 | 36.8 µM (active) | – |
| O=S(=O)(O)C(F)(F)C(F)(F)C(F)(F)C(F)(F)C(F)(F)C(F)(F)F | 50 µM (active) | – |
| Cc1cc(O)ccc1Cl | – | inactive |
| O=C(O)C(F)(F)C(F)(F)C(F)(F)C(F)(F)C(F)(F)C(F)(F)C(F)(F)C(F)(F)F | – | inactive |
| COS(=O)(=O)OC | 25.5 µM (active) | – |
| N#Cc1ccc(N(CC(N)=O)CC(F)(F)F)cc1C(F)(F)F | 50 µM (active) | – |
| CCC(C)(CC)c1cc(NC(=O)c2c(OC)cccc2OC)on1 | 10.2 µM (active) | – |
| O=C(N[C@H]1CN2CCC1CC2)c1cc2ccoc2cn1 | 50 µM (active) | – |
| C1CC2OC2CC1C1CO1 (centres undefined) | – | inactive |
| O=S(=O)(O)C(F)(F)C(F)(F)C(F)(F)C(F)(F)F | – | inactive |
| O=NN(c1ccccc1)c1ccccc1 | 25.9 µM (active) | – |
| NS(=O)(=O)C(F)(F)C(F)(F)C(F)(F)C(F)(F)C(F)(F)C(F)(F)C(F)(F)C(F)(F)F | 13.8 µM (active) | – |
